# Test results as given in the supplement of paper PMC3545927.
# This is one part of the list. How many sequences the whole screen found active is unknown.
# Target: furin, P09958
# Test: furin cleavage Z-score vs untreated control; higher = more cleavage, active = 3.5 or more, inactive = 1 or less, 8 variable residues between constant flanks
# How it was run: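 Purified furin digested bead-held 8-mer peptide–cDNA fusions at 1:10 enzyme:substrate in 0.01 ml of 50 mM HEPES pH 7.5 with CaCl2 and NaCl for 7.5, 15 or 30 min. The cleavage Z-score compares sequencing counts of released DNA with furin-free reactions on a log scale, with lowess adjustment and median absolute deviation scaling.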
# furin, P09958, sequence (P09958 whole entry): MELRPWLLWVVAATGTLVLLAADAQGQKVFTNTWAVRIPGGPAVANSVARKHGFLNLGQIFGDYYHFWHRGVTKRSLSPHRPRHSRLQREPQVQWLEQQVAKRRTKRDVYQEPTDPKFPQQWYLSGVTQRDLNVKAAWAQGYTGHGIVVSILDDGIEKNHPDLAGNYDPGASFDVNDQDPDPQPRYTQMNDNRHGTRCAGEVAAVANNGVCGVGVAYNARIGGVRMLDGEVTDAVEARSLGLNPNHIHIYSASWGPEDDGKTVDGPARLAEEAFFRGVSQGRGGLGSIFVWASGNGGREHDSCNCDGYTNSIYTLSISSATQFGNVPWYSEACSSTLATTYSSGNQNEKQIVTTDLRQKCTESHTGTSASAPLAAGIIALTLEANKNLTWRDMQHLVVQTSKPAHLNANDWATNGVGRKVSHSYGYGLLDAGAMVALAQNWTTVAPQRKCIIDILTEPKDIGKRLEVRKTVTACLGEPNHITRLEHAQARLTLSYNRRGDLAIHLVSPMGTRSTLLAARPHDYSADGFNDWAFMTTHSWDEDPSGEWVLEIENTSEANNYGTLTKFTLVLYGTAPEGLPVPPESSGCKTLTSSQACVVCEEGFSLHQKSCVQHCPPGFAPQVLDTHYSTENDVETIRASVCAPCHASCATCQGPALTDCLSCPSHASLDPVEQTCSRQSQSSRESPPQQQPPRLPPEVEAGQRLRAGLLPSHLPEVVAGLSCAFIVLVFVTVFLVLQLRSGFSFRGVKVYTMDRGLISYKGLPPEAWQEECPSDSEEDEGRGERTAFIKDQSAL
Sequence,furin cleavage Z-score (7.5 min),furin cleavage Z-score (15 min),furin cleavage Z-score (30 min)
CAMEECLQHLAGNASASA [HC24],0.426 (inactive),0.849 (inactive),1.01
CAMEECIQHLAGNASASA [HC25],2.89,0.509 (inactive),1.63
CARKKRIVTGAGNASASA [FS-2342],4.57 (active),4.97 (active),5.79 (active)
CARKKRPGGGAGNASASA [FS-2344],0.0138 (inactive),0.394 (inactive),-0.0781 (inactive)
CARKKRTTSAAGNASASA [FS-2345],8.37 (active),8.69 (active),6.28 (active)
CARTYRWLSAAGNASASA [FS-2192],-0.657 (inactive),1.48,0.201 (inactive)
CARKGKSSSAAGNASASA [FS-1725],-1.17 (inactive),-1.17 (inactive),-0.784 (inactive)
CASSASQLSAAGNASASA [HC1261],0.811 (inactive),-0.271 (inactive),-1.07 (inactive)
CAMKKRDLSAAGNASASA [FS-2872],4.25 (active),5.63 (active),4.84 (active)
CARKKRSTSAAGNASASA [FU2],12.7 (active),14.1 (active),8.12 (active)
CASGKPAIIPAGNASASA [HC1005],-1.38 (inactive),-0.473 (inactive),0.121 (inactive)
CATTPCSCSWAGNASASA [HC1900],-1.59 (inactive),-2.52 (inactive),-0.421 (inactive)
CARSIRDAEDAGNASASA [FS-2805],0.647 (inactive),0.756 (inactive),1.52
CARHTRSYDYAGNASASA [FS-1897],1.79,2.03,4.9 (active)
CARHTPVNSWAGNASASA [HC1571],1.44,0.608 (inactive),0.598 (inactive)
CARHTRSIFWAGNASASA [FS-2147],4.67 (active),4.45 (active),7.05 (active)
CARGDRFSEDAGNASASA [FS-2931],-1.45 (inactive),-0.738 (inactive),-1.76 (inactive)
CATTPCSGFWAGNASASA [HC1907],-1.56 (inactive),-0.535 (inactive),-0.967 (inactive)
CARHTRSAEDAGNASASA [FS-2681],11.3 (active),11.4 (active),9.18 (active)
CARIIRSSEDAGNASASA [FS-2950],3.85 (active),3.61 (active),5.54 (active)
CARNTRSDEDAGNASASA [FS-3014],-1.02 (inactive),-0.114 (inactive),-1.53 (inactive)
CAGHTVSGFVAGNASASA [HC357],1.57,-0.476 (inactive),-0.897 (inactive)
CARGRRKDDYAGNASASA [FS-2417],0.188 (inactive),-0.41 (inactive),0.301 (inactive)

Sequence,furin cleavage Z-score (7.5 min),furin cleavage Z-score (15 min),furin cleavage Z-score (30 min)
CATRPCSGSWAGNASASA [HC1853],-0.899 (inactive),-0.615 (inactive),-0.153 (inactive)
CADAHFLSQTAGNASASA [HC945],0.613 (inactive),1.42,0.711 (inactive)
CATTNCSGSWAGNASASA [HC1881],-0.528 (inactive),-0.292 (inactive),0.376 (inactive)
CAEEVVCCSMAGNASASA [HC2132],0.374 (inactive),0.297 (inactive),-0.621 (inactive)
CAYHSVSHARAGNASASA [HC1651],-1.35 (inactive),-2.06 (inactive),0.0597 (inactive)
CAMEECSQHEAGNASASA [HC1772],1.5,-1.3 (inactive),0.318 (inactive)
CAAGAHWGVLAGNASASA [HC335],-0.197 (inactive),-0.687 (inactive),0.539 (inactive)
CADMEVVTSTAGNASASA [HC2286],0.448 (inactive),-0.986 (inactive),0.706 (inactive)
CATTPCSGSEAGNASASA [HC1932],-1.03 (inactive),-0.656 (inactive),-0.208 (inactive)
CACNHRNRRRAGNASASA [FS-1624],5.53 (active),5.63 (active),6.25 (active)
CAPAHRHRRRAGNASASA [FS-1040],8.92 (active),11.7 (active),8.95 (active)
CAVRKRLRRRAGNASASA [FS-106],5.39 (active),6.32 (active),5.13 (active)
CAKKSRLRRRAGNASASA [FS-1131],0.949 (inactive),0.557 (inactive),0.0179 (inactive)
CAFGRRLRRRAGNASASA [FS-1124],3.43,6.37 (active),4.4 (active)
CASTPCSAHCAGNASASA [HC2580],0.205 (inactive),1.68,0.424 (inactive)
CAIEECSQHLAGNASASA [HC1664],0.463 (inactive),0.93 (inactive),0.504 (inactive)
CAEVVTSWWVAGNASASA [HC2208],-0.678 (inactive),0.21 (inactive),-0.507 (inactive)
CAQHYRKKRWAGNASASA [FS-370],7.9 (active),8.78 (active),9.04 (active)
CALINTNGSWAGNASASA [HC367],1.08,-2.18 (inactive),0.0661 (inactive)
CAKIARHYRWAGNASASA [FS-1634],0.349 (inactive),0.374 (inactive),2.69
CALCGRYKRWAGNASASA [FS-49],9.62 (active),12 (active),10.7 (active)
CALIDRFKRWAGNASASA [FS-270],8.5 (active),9.49 (active),10.6 (active)
